# Screening data as filed in PubChem.
# In the library only some 9.9% were active in any assay of this set; here they are far more common.
# KB-3-1 tox: kills parental KB-3-1 adenocarcinoma cells | KB-3-1 viability, CellTiter-Glo ATP luminescence, 72 h | Potency, µM (highest dose often 46.1 µM), actives largely listed as cytotoxic | hit rate 1.4% among 400,000; also: potency is read from the fitted curve at half-maximal effect; % is scaled to controls: 0 for no effect and ±100 for the full control effect; nearly all actives have a fitted effect of over 60% in size
#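 Cytotoxicity measured as CellTiter-Glo luminescence after 72 h at 37 C. Compound titrations were pinned onto drug-naive KB-3-1 parental adenocarcinoma cells grown in DMEM with 10% FBS, and normalized data fitted to concentration-response curves.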
# SW480 rerep: induces DNA re-replication in SW480 colon adenocarcinoma cells; SW480 DNA re-replication, Hoechst DNA content imaging, 48 h; Potency, µM (doses to about 46.1 µM), for the others: at the top dose re-replication activation, actives largely listed as activators; hit rate 1.8% among 340,000; also: potency is read from the fitted curve at half-maximal effect; % of control where 0% means no effect; nearly all actives have a fitted effect of over 55% in size
#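 Image-based DNA-content assay: after two days of treatment, nuclei were labelled with the DNA dye Hoechst and imaged, and hits were compounds raising the count of nuclei showing high fluorescence intensity.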
# MCF10A rerep: induces DNA re-replication in MCF 10a normal breast cells; Potency, µM (titrated, usually from 46.1 µM), for inactives: at the highest dose activity, positive = re-replication, most hits filed as activators; MCF 10A DNA re-replication, Hoechst nuclear intensity, 48 h; hit rate 2.9% among 350,000; also: potency is read from the fitted curve at half-maximal effect; % of control where 0% means no effect; nearly all actives have a fitted effect of over 50% in size
# IL1B secr inh: blocks inflammasome-driven IL-1 beta release. AID 743279. activity change, % at 57.5 µM. hit rate 4.7% among 360,000. THP-1 LPS/ATP IL-1B secretion, AlphaLISA, 16 h; stronger effect = lower value; in the data active = activity change below about -50%; inconclusive = mostly about -30% to -49%; also: % is scaled to controls: 0 for no effect and ±100 for the full control effect
#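 THP-1 cells pretreated 1 hr with compounds (up to 57.5 uM final), then stimulated with LPS (250 ng/mL final) plus ATP (1.25 mM final); secreted IL-1B measured by AlphaLISA after 16 hr, decreased signal indicating inhibition.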
# KB-V1 MDR tox: kills drug-selected multidrug resistant KB-V1 cells; KB-V1 MDR cells viability, CellTiter-Glo, 72 h; AID 1347076; hit rate 3.4% among 400,000; Potency, µM (series often up to 46.1 µM), most hits filed as cytotoxic; also: potency is read from the fitted curve at half-maximal effect; % is scaled to controls: 0 for no effect and ±100 for the full control effect; nearly all actives have a fitted effect of over 60% in size
#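 Compound-treated KB-V1 multidrug-resistant cells, 72 h, 37 degrees C; viability by CellTiter-Glo. Fitted qHTS curves give the values.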
# * marks the source's active call; other numbers are inactive results; i = inactive; ? = inconclusive; . = no result given. Unless noted, calls follow the shape of the dose curve; as a rule, active = well fitted curve in the direction sought with a large enough effect; inconclusive = small, poorly fitted or top-dose-only effect, or another doubt; inactive = no such curve, though single readings can be large; an effect the other way counts as inactive or inconclusive.
SMILES,KB-3-1 tox,SW480 rerep,MCF10A rerep,IL1B secr inh,KB-V1 MDR tox
CC(C)CCNC(=O)C(=O)Nc1ccc2c(c1)N(S(=O)(=O)c1cccs1)CCC2,5.8µM*,?,?,63,?
CC(=O)Nc1ccc(-c2ccnc3c2CC(C(=O)NCCc2ccccc2)O3)cc1 (centres undefined),i,.,.,53,i
CN(C)N=Nc1ccc(-c2cn(Cc3ccccc3)cn2)cc1,i,6%,17%,-18,?
C=CCNc1oc(/C=C/c2ccccc2)nc1C#N,i,21µM*,8.2µM*,-9,18µM*
COc1cccc(C(=O)/C=C/Nc2ccc(NC(C)=O)cc2)c1,i,6%,?,-12,i
CCCN(C(=O)/C=C/c1nc2ccccc2s1)C1CCS(=O)(=O)C1 (centres undefined),i,-1%,-4%,0,i
CSc1ccccc1OCc1cc(C(=O)NCc2cccc(C)n2)no1,i,-2%,-1%,-5,i
CC(C)(C)OC(=O)[C@H](Cc1ccccc1)NC(=O)c1nc[nH]c1C(=O)N[C@@H](Cc1ccccc1)C(=O)OC(C)(C)C,16µM*,-7%,2%,-19,?
CNC(C)C#Cc1c(-c2cc(OC)c(OC)c(OC)c2)noc1C (centres undefined),i,10%,-7%,34,?
O=C(CN1C(=O)CCC1=O)Nc1nc(-c2nc3ccccc3s2)cs1,i,-6%,1%,-57*,i
OCc1ccc(O)c2ncccc12,?,16µM*,?,80,?
Cc1c(O)ccc2c(CC(=O)N[C@@H](Cc3ccccc3)C(=O)O)cc(=O)oc12,i,?,23µM*,-7,i
CC(=O)Nc1nc(-c2ccccc2)nc(C)c1C(C)=O,i,0%,19%,28,i
CCOc1cc(C(=O)Nc2ccc(S(=O)(=O)NC3=NCCCCC3)cc2)cc(Br)c1OC,i,?,?,-58*,i
CC1CCN(C(=O)CSc2nc(C3CC3)nc3ccccc23)CC1,i,10%,18%,?,i
Cc1ccc(Cn2c(=N)c(C(=O)NCC3CCCO3)cc3c(=O)n4cccc(C)c4nc32)cc1 (centres undefined),i,8.2µM*,21µM*,-55*,i
COc1ccc(CC(=O)Nc2ccc(S(=O)(=O)N3CCN(C)CC3)cc2)cc1,i,0%,5%,-21,i
Cc1onc(-c2ccccc2Cl)c1C(=O)Nc1sc2c(c1C(N)=O)CCC(C)C2 (centres undefined),?,?,29%,-51*,23µM*
Cc1ccc(C(=O)N/N=C/c2cccc(OC(=O)/C=C/c3ccco3)c2)cn1,i,-1%,-1%,-2,i
Cc1ccc(-c2nc(C(Cl)Cl)c3ccccc3n2)cc1,21µM*,?,?,203,21µM*
CC(C)CCN(C(=O)c1csnn1)C(C(=O)NC1CCCCC1)c1ccc(F)cc1 (centres undefined),?,1%,2%,-57*,?
CCN(C(=O)CSc1nccc(=O)[nH]1)C1CCCCC1,i,5%,22%,0,i
CCN(CC)C(=O)[C@H]1C[C@H](CC(=O)NCCCOC)C(=O)N2CCc3c([nH]c4cc(CCC(=O)N(C)C)ccc34)[C@]12C,i,-60%,?,-7,i
C[C@H]1CN([C@@H](C)CO)C(=O)Cc2cc(NC(=O)C3CC3)ccc2O[C@H]1CN(C)Cc1ccc(Oc2ccccc2)cc1,i,17%,?,-72*,i
CCOc1ccc(C(C)NC(=O)c2ccc3c(c2)NC(=O)C(C)S3)cc1OCC (centres undefined),?,5%,55%,?,i
SMILES,KB-3-1 tox,SW480 rerep,MCF10A rerep,IL1B secr inh,KB-V1 MDR tox
CCc1nc2c(OCCOc3ccc(F)cc3)cccn2c1N(C)C(=O)CC(C)C,i,.,.,-2,?
COc1ccccc1/C=C/CN1CCCC(CO)(Cc2cccc(Cl)c2)C1 (centres undefined),i,?,?,-70*,i
Cc1cccc(OCc2nnc(SCC(=O)NC3CCCCC3)n2C)c1,i,-36%,-28%,3,i
COc1ccc(-c2csc(N(CCc3ccccc3)C(=O)COc3ccccc3)n2)cc1,i,0%,7%,0,16µM*
COc1cccc(N=CC=C2OC(C)(C)C(C)(C)O2)c1,i,-16%,-8%,-2,i
O=C1CCCN1CC(O)CS(=O)(=O)Cc1ccc(Cl)c(Cl)c1 (centres undefined),i,-30%,-3%,0,i
COc1ccc(CCNC(=O)c2cc3c(=O)n4ccccc4nc3n(CC3CCCO3)c2=N)cc1OC (centres undefined),i,-5%,-35%,-14,i
COc1cc2c(=O)c(C(=O)c3ccc(F)cc3)cn(Cc3cccc(F)c3)c2cc1OC,i,.,.,.,i
Cc1ccccc1CSc1nc2n(n1)C(c1cccs1)C1=C(CCCC1=O)N2 (centres undefined),i,?,26µM*,?,?
Cc1ccccc1-c1nc(CS(=O)(=O)CC(=O)N2CCOCC2)c(C)o1,i,?,1%,24,i
Cc1ccc(NC(=S)NNC(=S)Nc2cccc(C(F)(F)F)c2)cc1,i,16%,9%,-6,i
CC(CC(=O)Nc1ccc2c(c1)OCCO2)c1ccccc1 (centres undefined),i,-2%,-6%,7,i
CC(C)(C)n1ncc2c(=O)n(CC(=O)c3ccccc3)cnc21,i,-7%,0%,-15,15µM*
Cc1ccc(NN2C(=O)C=C(c3ccc(Cl)cc3)C2=O)cc1,?,?,15µM*,-103*,12µM*
CC(=O)NC(CC(=O)N(C)C1CCCCC1)c1ccccc1 (centres undefined),i,-10%,-6%,39,i
CCOc1ccc(N(C(=O)/C=C/C(=O)Nc2cc(C)on2)C(C(=O)NC2CCCC2)c2ccccc2C)cc1 (centres undefined),9.2µM*,-4%,-1%,-24,?
CC1CN(c2sc(S(C)(=O)=O)nc2S(=O)(=O)c2ccc(Cl)cc2)CC(C)O1 (centres undefined),i,?,0%,-64*,i
Cc1ccc(S(=O)(=O)N(C)C)cc1NC(=O)Cn1c(CN2CCOCC2)nc2ccccc2c1=O,i,-25%,-3%,-4,i
CC(/C=C1\SC(=S)N(CCC(=O)Nc2ccc(O)cc2)C1=O)=C\c1ccccc1,?,?,26%,-53*,i
Fc1ccc(CNCCCSc2nnnn2-c2ccccc2)cc1,i,.,.,.,i
C=CCn1c(COc2ccc3c(c2)CCCC3)nnc1SCC(=O)Nc1cccc(SC)c1,?,4%,19%,-22,15µM*
COC(=O)c1cc(NC(=O)C(C)c2ccc(CC(C)C)cc2)ccc1O (centres undefined),i,?,15µM*,-21,i
Cc1cccc(NC(=O)c2ccc(C(=O)Nc3cccc(C)c3)nc2)c1,i,?,7.3µM*,43,?
